# Measurements published in PubChem BioAssay AID602393 (Broad Institute, 2012).
# Out of some 350,000 compounds screened, about 7,000 (2%) were called active. This is one part of a sample in which actives are shown more often than they occur. Cut-off read from the data, not from the text of the source: active = activation above about 40%; inconclusive = no clear call, values can overlap the other calls; inactive = below that.
# Test: Bmi1 luciferase reporter increase in mESCs, primary screen, esBAF inhibitor project, mouse ES cells, Bmi1 luciferase knock-in, single point (AID 602393);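 note: 0% = median of the plate's neutral control wells and 100% = double that signal; a rise in the Bmi1 reporter signal indicates esBAF inhibition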
# Conditions: 24 h, at 12.5 µM, active compounds read high, 100% = twice the neutral-well signal
row,SMILES,reporter increase
1,COc1ccc(-n2nc(C(=O)NCC(=O)N3CCCCCC3)c3ccccc3c2=O)cc1Cl,47.6% (active)
2,CCCn1c(C)cc(/C=C(\C#N)C(=O)OCC(=O)Nc2cc(OC)c(OC)c(OC)c2)c1C,61.6% (active)
3,CC1CCN(C(NC(=O)c2ccco2)C(=O)c2ccccc2)CC1 (stereo not given),-0.711% (inactive)
4,O=C1N=C(N2CCOCC2)S/C1=C\C=C/c1ccccc1,55.8% (active)
5,COc1cccc(NC(=O)Nc2ccc(F)cc2)c1,47.9% (active)
6,O=C(C[C@H]1CC[C@H](NC(=O)c2ccc3c(c2)OCO3)[C@H](CO)O1)NCc1ccc(Oc2ccccc2)cc1,-8.21% (inactive)
7,O=C(C[C@H]1CC[C@@H](NC(=O)c2ccccc2)[C@@H](CO)O1)NCc1ccncn1,-3.6% (inactive)
8,COc1ccc(NC(=O)N2C[C@H](O)COC[C@@H]3O[C@@H](CC(=O)NCc4ccccc4OC)CC[C@H]32)cc1,2.12% (inactive)
9,O=C1c2ccccc2C(=O)N1CCOc1ccc(F)cc1,60.3% (active)
10,C[C@H]1CN([C@@H](C)CO)C(=O)c2cc(NC(=O)Cn3cnnn3)ccc2O[C@H]1CN(C)C(=O)NC1CCCCC1,-0.29% (inactive)
11,C[C@H]1CN([C@@H](C)CO)C(=O)c2cc(Br)cnc2O[C@@H]1CN(C)C(=O)c1ccccc1,-3.42% (inactive)
12,O=C(Nc1ccc2ccccc2c1[N+](=O)[O-])c1ccccc1,114% (active)
13,CCOc1c2ccc(C(=O)NCc3ccc4c(c3)OCO4)cc2nn1C,-7.4% (inactive)
14,Cc1ccc(N2C(=O)SC(N(CC(=O)O)c3ccc(C)cc3)C2=O)cc1 (stereo not given),-3.76% (inactive)
15,O=C(Nc1cc(F)ccc1F)c1ccc2c(=O)n3c(nc2c1)CCC3,54.2% (active)
16,CO[C@H]1CN(C)C(=O)c2ccc(NC(=O)c3cccc(F)c3)cc2OC[C@H](C)N(CC2CC2)C[C@@H]1C,9.27% (inactive)
17,N/C(=N\OC(=O)c1ccc2c(c1)OCO2)c1ccc(Br)cc1,18.6% (inactive)
18,Cc1ccc(C(=O)COC(=O)c2cccc(N3C(=O)c4c(C)nc5ccccc5c4C3=O)c2)cc1C,21.8% (active)
19,CCN1[C@@H]2Cn3c(ccc(-c4cccnc4)c3=O)[C@H]1[C@@H](C(=O)NC1CCCCC1)[C@@H]2CO,-4.32% (inactive)
20,C[C@@H]1CN([C@@H](C)CO)C(=O)c2cccc(NC(=O)Nc3ccc(C(F)(F)F)cc3)c2O[C@@H]1CN(C)S(=O)(=O)c1cccs1,0.762% (inactive)
21,CCC(=O)N1C[C@H]2[C@@H](c3ccccc31)[C@H](CO)N2Cc1ccccc1F,-1.5% (inactive)
22,O=C(C[C@@H]1CC[C@@H](NC(=O)C2CCOCC2)[C@H](CO)O1)Nc1ccc(-c2ccccc2)cc1,8.43% (inactive)
23,CCC(=O)Nc1ccc(C(=O)Nc2cccc(OC)c2)cc1,49.8% (active)
24,O=C(COC(=O)c1ccccc1C(=O)c1ccccc1)c1ccco1,-5.33% (inactive)
25,O=C(NCC[C@@H]1CC[C@@H](NC(=O)Nc2cc(F)ccc2F)[C@H](CO)O1)Nc1ccc(Cl)cc1,38.7% (inactive)
26,CCNC(=O)C[C@@H]1CC[C@H]2[C@@H](COC[C@@H](O)CN2C(=O)c2cc(Cl)cc(Cl)c2)O1,-3.54% (inactive)
27,O=C(C1CCC1)N1C[C@@H]2[C@H](c3ccccc31)[C@H](CO)N2C(=O)c1ccccc1,-1.2% (inactive)

row,SMILES,reporter increase
1,COc1ccccc1-c1cn(CC[C@H]2CC[C@H](NC(=O)Cc3ccccn3)[C@H](CO)O2)nn1,0.363% (inactive)
2,Cc1ccc(Cc2nc(-c3cccc(C)c3)no2)cc1,60.8% (active)
3,CN(C)CC(=O)Nc1ccc2c(c1)[C@H]1C[C@@H](CC(=O)NCc3ccccn3)O[C@@H](CO)[C@H]1O2,-2.09% (inactive)
4,C[C@@H]1CN([C@@H](C)CO)C(=O)c2cc(NC(=O)Cc3ccccc3)ccc2O[C@@H](C)CCCCO[C@H]1CN(C)C(=O)Nc1cccc2ccccc12,1.67% (inactive)
5,COc1ccccc1CNC(=O)C[C@@H]1C[C@H]2c3cc(NC(=O)CN(C)C)ccc3O[C@H]2[C@@H](CO)O1,0.071% (inactive)
6,OCCCN1c2ccccc2Nc2nnc(-c3ccccc3)cc21,45.3% (active)
7,CCC(=O)N1C[C@@H](C)[C@@H](OC)CN(C)C(=O)c2ccc(NC(=O)Nc3ccccc3)cc2OC[C@H]1C,0.261% (inactive)
8,CO[C@@H]1CN(C)C(=O)c2cc(NC(=O)C3CCC3)ccc2OC[C@H](C)N(Cc2ccccn2)C[C@H]1C,1.86% (inactive)
9,CSc1ncc(C(=O)NCCCc2ccccc2)c(C)n1,5.19% (inactive)
10,COc1ccc(-c2nc3ccccc3c(=O)n2CCc2ccc(O)cc2)cc1,9.53% (inactive)
11,CO[C@H]1CN(C)C(=O)c2ccc(NS(=O)(=O)c3cn(C)cn3)cc2OC[C@@H](C)N(C)C[C@@H]1C,-7.11% (inactive)
12,CCc1c(C)sc(NC(=O)c2cccs2)c1C(N)=O,57.1% (active)
13,CN1CCN(CCNC(=O)Nc2ccccc2[N+](=O)[O-])CC1,-5.22% (inactive)
14,C=C(C)CSc1nnc(-c2ccc(C)cc2)n1N,57.8% (active)
15,Cc1cccc(C(=O)Nc2ccc(Oc3cnccn3)cc2)c1,45% (active)
16,COc1cccc(-c2ccc3c(c2)O[C@@H](CN(C)Cc2ccncc2)[C@H](C)CN([C@H](C)CO)S3(=O)=O)c1,0.833% (inactive)
17,C/C=C/c1ccc2c(c1)O[C@@H](CN(C)S(C)(=O)=O)[C@@H](C)CN([C@H](C)CO)S2(=O)=O,-0.163% (inactive)
18,CO[C@@H]1CN(C)C(=O)c2cc(NS(=O)(=O)Cc3ccccc3)ccc2OC[C@H](C)NC[C@H]1C,-0.575% (inactive)
19,CC(=O)Nc1ccc(S(=O)(=O)N(C)CC(=O)NCCC2=CCCCC2)cc1,-5.82% (inactive)
20,COc1cccc(/C=C/C(=O)Nc2ccc3c(c2)OCCO3)c1,52.9% (active)
21,O=C(c1ccccc1)N1C[C@@H]2[C@H](c3ccccc31)[C@@H](CO)N2Cc1cc(F)ccc1F,-1.5% (inactive)
22,CO[C@@H]1CN(C)C(=O)c2cc(NC(=O)c3ccc(F)cc3)ccc2OC[C@H](C)NC[C@@H]1C,2.56% (inactive)
23,CCOC(OCC)c1ccc(/C=C\c2nccc(N)n2)cc1,46.6% (active)
24,O=C(NCc1ccccc1)c1cccc(NC(=O)C2CCCCC2)c1,-4.78% (inactive)
25,COc1ccccc1N1CCN(/N=C/c2ccc(O)cc2O)CC1,60.9% (active)
26,Cn1cnc(CCNC(=O)C[C@@H]2CC[C@@H]3[C@H](COC[C@@H](O)CN3C(=O)Nc3ccccc3)O2)c1,-3.44% (inactive)
27,O=C(CC(F)(F)F)N1C[C@H]2[C@@H](c3ccccc31)[C@H](CO)N2C(=O)Cc1cccnc1,-1.13% (inactive)

row,SMILES,reporter increase
1,Cn1cnc(S(=O)(=O)N2C[C@@H](O)COC[C@@H]3O[C@H](CC(=O)NCc4ccc(F)cc4)CC[C@H]32)c1,-4.57% (inactive)
2,CO[C@H]1CN(C)C(=O)c2cc(NS(=O)(=O)CC(F)(F)F)ccc2OC[C@@H](C)N(C(=O)c2ccc3c(c2)OCO3)C[C@@H]1C,2.12% (inactive)
3,Cc1noc(C)c1NC(=O)Nc1ccc2c(c1)C(=O)N([C@H](C)CO)C[C@H](C)[C@H](CN(C)Cc1ccc(C(=O)O)cc1)OCCCC[C@H](C)O2,-3.6% (inactive)
4,Cc1ccc(/C=N/NC(=O)Cn2nc(C)c(Br)c2C)o1,-0.989% (inactive)
5,Cn1cnc(CCNC(=O)[C@H]2[C@H](CO)[C@H]3Cn4c(cccc4=O)[C@H]3N2C(=O)Nc2ccccc2)c1,6.91% (inactive)
6,CO[C@H]1CN(C)C(=O)c2cc(NS(=O)(=O)CC(F)(F)F)ccc2OC[C@@H](C)N(Cc2nccs2)C[C@@H]1C,-3.43% (inactive)
7,COc1ccc(C(=O)Nc2ccc3c(c2)OC[C@H](C)N(C(C)=O)C[C@@H](C)[C@H](OC)CN(C)C3=O)cc1,-0.383% (inactive)
8,O=C(NCC[C@H]1CC[C@H](NC(=O)C2CC2)[C@@H](CO)O1)c1cc(Cl)cc(Cl)c1,1.12% (inactive)
9,COc1ccccc1C(=O)NCCC(=O)NC1=NCCS1,4.18% (inactive)
10,O=C(C[C@@H]1C=C[C@@H](NC(=O)c2cccnc2)[C@H](CO)O1)NCCN1CCCCC1,-3.44% (inactive)
11,Cc1ccc(S/C(=N\S(=O)(=O)c2ccc(Cl)cc2)c2ccccc2)cc1,-7.08% (inactive)
12,O=C(C1CCOCC1)N1C[C@H]2[C@@H](c3ccccc31)[C@@H](CO)N2Cc1ccccc1F,0.141% (inactive)
13,COCCCN1C(=O)c2ccc(C(=O)Nc3ccc(OC)cc3OC)cc2C1=O,-3.26% (inactive)
14,COc1ccccc1-c1nnc(SCC(=O)N2CC(C)CC(C)C2)o1 (stereo not given),0.0545% (inactive)
15,C[C@@H]1CN([C@@H](C)CO)C(=O)Cc2cc(NC(=O)C3CCCCC3)ccc2O[C@H]1CN(C)C(=O)Nc1ccccc1,0.449% (inactive)
16,O=[N+]([O-])c1cc2ccccc2nc1-c1ccccc1,-3.44% (inactive)
17,CCCC#Cc1cnc2c(c1)C(=O)N([C@@H](C)CO)C[C@@H](C)[C@@H](CN(C)C(=O)c1ccccc1)O2,-1.26% (inactive)
18,COc1cccc(NC(=O)CC2C(=O)NCCN2C(=S)Nc2ccc(F)cc2)c1 (stereo not given),3.78% (inactive)
19,O=C(c1cccc([N+](=O)[O-])c1)N1CCN(C(=O)c2ccco2)CC1,-1.81% (inactive)
20,Cc1nn(-c2ccccc2)c(CC(C)(C)C(=O)O)c1C(=O)O,-1.54% (inactive)
21,O=C(c1ccccc1)N1CCN(c2cc(-c3ccccc3)nc3cc(-c4cccc(Cl)c4)nn23)CC1,-1.84% (inactive)
22,CCOC(=O)C1(Cc2ccccc2C)CCCN(C(=O)CCc2c(C)noc2C)C1 (stereo not given),4.36% (inactive)
23,Cc1noc(C)c1NC(=O)Nc1ccc2c(c1)C(=O)N([C@@H](C)CO)C[C@H](C)[C@@H](CN(C)Cc1ccncc1)OCCCC[C@@H](C)O2,-7.33% (inactive)
24,COc1ccccc1-c1ccc2c(c1)O[C@H](CN(C)C(=O)c1cccnc1)[C@@H](C)CN([C@H](C)CO)S2(=O)=O,0.986% (inactive)
25,c1ccc(CCN2CN=C(Nc3nc4ccccc4o3)NC2)cc1,45.9% (active)
26,Clc1ccc(CN2CCCCCC2)cc1Cl,-0.902% (inactive)
